Reference: PubChem BioAssay AID1159580 (chemical genetic matrix, 2015)
“And” between values parts separate entries of the source, which are not always exact repeats. Equal entries are not always repeated. Hit rate of the full screen: of about 5,500 compounds, about 2,000 (36%) were called active. Inconclusive results (about 18%) are left out. No stated cut-off is given here; in the data, active means normalized growth mostly below about 0.91 (no sharp cut-off); inconclusive means no clear call, values can overlap the other calls; inactive means mostly above about 0.92. This is one part of the list.

Experiment: chemical genetic growth profiling, strain panel (AID 1159580);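 further: tested at 20 µM; growth read once vehicle control cultures reached saturation at 30 °C; 1 = growth at the plate median or of vehicle wells; lower values mean less growth of the strain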
Conditions: growth OD

Measured: normalized growth

CCCCNC(=O)NS(=O)(=O)c1ccc(C)cc1
inactive: S. cerevisiae deletion strains, locus YJR075W, strain HOC1, hits give low values 0.963 and 0.994 | S. cerevisiae deletion strains, locus YKL009W, strain mrt4, hits give low values 0.953 | S. cerevisiae deletion strains, locus YKL068W, hits give low values 0.98 | S. cerevisiae deletion strains, locus YKL085W, strain MDH1 (second series), hits give low values 0.973 | S. cerevisiae deletion strains, locus YKL085W, strain MDH1, hits give low values 0.973 | S. cerevisiae deletion strains, locus YKL160W, strain elf1, hits give low values 1 | S. cerevisiae deletion strains, locus YKL190W, strain CNB1, hits give low values 0.991 | S. cerevisiae deletion strains, locus YKR001C, strain vps1, hits give low values 0.985 | S. cerevisiae deletion strains, locus YKR026C, strain gcn3, hits give low values 0.999 | S. cerevisiae deletion strains, locus YKR091W, strain srl3, hits give low values 1.01 | S. cerevisiae deletion strains, locus YLL001W, strain dnm1, hits give low values 1.02 | S. cerevisiae deletion strains, locus YLL026W, hits give low values 1.01 | S. cerevisiae deletion strains, locus YLL041C, strain sdh2, hits give low values 1.01 | S. cerevisiae deletion strains, locus YLR027C, strain aat2, hits give low values 1 | S. cerevisiae deletion strains, locus YLR039C, strain RIC1, hits give low values 0.961 | S. cerevisiae deletion strains, locus YLR058C, strain SHM2, hits give low values 0.991 | S. cerevisiae deletion strains, locus YLR102C, strain apc9, hits give low values 0.985 | S. cerevisiae deletion strains, locus YLR113W, strain HOG1, hits give low values 0.915 | S. cerevisiae deletion strains, locus YLR221C, strain rsa3, hits give low values 0.952 | S. cerevisiae deletion strains, locus YLR258W, strain gsy2, hits give low values 1.01 | S. cerevisiae deletion strains, locus YLR262C, strain YPT6 (second series), hits give low values 0.984 | S. cerevisiae deletion strains, locus YLR262C, strain YPT6, hits give low values 0.933 | S. cerevisiae deletion strains, locus YLR268W, strain sec22, hits give low values 0.951 | S. cerevisiae deletion strains, locus YLR320W, strain mms22, hits give low values 0.999 | S. cerevisiae deletion strains, locus YLR330W, strain CHS5, hits give low values 0.986 | S. cerevisiae deletion strains, locus YLR342W, strain FKS1 (second series), hits give low values 1.01 | S. cerevisiae deletion strains, locus YLR342W, strain FKS1, hits give low values 1.02 | S. cerevisiae deletion strains, locus YLR357W, strain rsc2, hits give low values 1.02 | S. cerevisiae deletion strains, locus YLR370C, strain arc18, hits give low values 1.02 | S. cerevisiae deletion strains, locus YLR371W, strain rom2, hits give low values 0.974 | S. cerevisiae deletion strains, locus YLR384C, strain iki3, hits give low values 1.02 | S. cerevisiae deletion strains, locus YLR418C, strain cdc73, hits give low values 1.01 | S. cerevisiae deletion strains, locus YML016C, strain PPZ1, hits give low values 0.996 | S. cerevisiae deletion strains, locus YML032C, strain rad52, hits give low values 0.983 | S. cerevisiae deletion strains, locus YML120C, strain ndi1, hits give low values 1.03 | S. cerevisiae deletion strains, locus YML124C, strain tub3, hits give low values 0.979 | S. cerevisiae deletion strains, locus YMR058W, strain fet3, hits give low values 1.02 | S. cerevisiae deletion strains, locus YMR078C, strain ctf18, hits give low values 0.969 | S. cerevisiae deletion strains, locus YMR125W, strain sto1, hits give low values 1.02 | S. cerevisiae deletion strains, locus YMR129W, hits give low values 1.01 | S. cerevisiae deletion strains, locus YMR205C, strain PFK2, hits give low values 1.01 | S. cerevisiae deletion strains, locus YMR223W, strain ubp8, hits give low values 1.01 | S. cerevisiae deletion strains, locus YMR231W, strain pep5, hits give low values 1 | S. cerevisiae deletion strains, locus YMR263W, strain SAP30, hits give low values 0.999 | S. cerevisiae deletion strains, locus YMR307W, strain GAS1, hits give low values 1.01 and 1 | S. cerevisiae deletion strains, locus YNL067W, strain RPL9B, hits give low values 0.992 | S. cerevisiae deletion strains, locus YNL071W, strain lat1, hits give low values 1.01 | S. cerevisiae deletion strains, locus YNL128W, strain TEP1, hits give low values 0.965 and 0.986 | S. cerevisiae deletion strains, locus YNL175C, strain NOP13, hits give low values 1.01 | S. cerevisiae deletion strains, locus YNL183C, strain NPR1, hits give low values 0.912 | S. cerevisiae deletion strains, locus YNL197C, strain WHI3, hits give low values 1.01 | S. cerevisiae deletion strains, locus YNL209W, strain ssb2, hits give low values 1.02 | S. cerevisiae deletion strains, locus YNL224C, strain SQS1, hits give low values 0.995 | S. cerevisiae deletion strains, locus YNL233W, strain BNI4, hits give low values 1 | S. cerevisiae deletion strains, locus YNL248C, strain rpa49, hits give low values 1 | S. cerevisiae deletion strains, locus YNL250W, strain rad50, hits give low values 0.998 | S. cerevisiae deletion strains, locus YNL271C, strain bni1, hits give low values 0.991 | S. cerevisiae deletion strains, locus YNL298W, strain CLA4, hits give low values 0.981 | S. cerevisiae deletion strains, locus YNL307C, strain MCK1, hits give low values 0.978 | S. cerevisiae deletion strains, locus YNL322C, strain KRE1 (second series), hits give low values 0.99 | S. cerevisiae deletion strains, locus YNL322C, strain KRE1, hits give low values 0.992 | S. cerevisiae deletion strains, locus YNR049C, strain mso1, hits give low values 1.01 | S. cerevisiae deletion strains, locus YNR052C, strain pop2, hits give low values 0.98 | S. cerevisiae deletion strains, locus YOL006C, strain TOP1, hits give low values 1.07 | S. cerevisiae deletion strains, locus YOL012C, strain htz1 1.12 | S. cerevisiae deletion strains, locus YOL147C, strain pex11, hits give low values 0.981 | S. cerevisiae deletion strains, locus YOR001W, strain rrp6, hits give low values 1.02 | S. cerevisiae deletion strains, locus YOR061W, strain CKA2, hits give low values 1 | S. cerevisiae deletion strains, locus YOR069W, strain VPS5, hits give low values 0.985 | S. cerevisiae deletion strains, locus YOR070C, strain gyp1, hits give low values 1.01 | S. cerevisiae deletion strains, locus YOR080W, strain dia2, hits give low values 1.02 | S. cerevisiae deletion strains, locus YOR083W, strain WHI5 (second series), hits give low values 1.01 | S. cerevisiae deletion strains, locus YOR083W, strain WHI5, hits give low values 0.998 | S. cerevisiae deletion strains, locus YOR106W, strain vam3, hits give low values 1.04 | S. cerevisiae deletion strains, locus YOR136W, strain idh2, hits give low values 0.998 | S. cerevisiae deletion strains, locus YOR144C, strain elg1, hits give low values 0.992 | S. cerevisiae deletion strains, locus YOR184W, strain ser1, hits give low values 1 | S. cerevisiae deletion strains, locus YOR231W, strain MKK1, hits give low values 0.983 | S. cerevisiae deletion strains, locus YOR265W, strain rbl2, hits give low values 1.01 | S. cerevisiae deletion strains, locus YOR270C, strain vph1, hits give low values 1.04 | S. cerevisiae deletion strains, locus YOR290C, strain snf2, hits give low values 0.998 | S. cerevisiae deletion strains, locus YOR316C, strain cot1, hits give low values 0.979 | S. cerevisiae deletion strains, locus YPL051W, strain arl3, hits give low values 0.999 | S. cerevisiae deletion strains, locus YPL055C, strain LGE1, hits give low values 1.01 | S. cerevisiae deletion strains, locus YPL078C, strain atp4, hits give low values 1.04 | S. cerevisiae deletion strains, locus YPL106C, strain sse1, hits give low values 1.06 | S. cerevisiae deletion strains, locus YPL240C, strain hsp82, hits give low values 1 | S. cerevisiae deletion strains, locus YPL241C, strain CIN2, hits give low values 0.994 and 1 | S. cerevisiae deletion strains, locus YPL256C, strain CLN2, hits give low values 0.945 | S. cerevisiae deletion strains, locus YPR119W, strain clb2, hits give low values 0.986 | S. cerevisiae deletion strains, locus YPR141C, strain kar3, hits give low values 0.979 | S. cerevisiae deletion strains, locus YPR163C, strain tif3, hits give low values 0.979 | S. cerevisiae deletion strains, locus YPR167C, strain met16, hits give low values 0.987 | S. cerevisiae deletion strains, strain wtn01, hits give low values 0.969 | S. cerevisiae strains, strain wild type, hits give low values 1
